# ± gives the standard deviation of the averaged measurements.
# Compound: CC(C)c1cccc(C(C)C)c1N1C(=O)c2ccc(O)cc2C1=O
# Assay: BioMAP readout fold decrease vs vehicle (vehicle/treated); higher = stronger decrease of the readout vs vehicle (values <1 mean increase)
# Description: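 BioSeek BioMAP human primary cell (co-)culture systems (3C, 4H, LPS, SAg, BE3C, CASM3C, hDFCGF, KF3CT) treated with 5HPP-33 at 1.48, 4.44, 13.3 and 40 µM. Read-outs are protein levels by ELISA, proliferation and SRB total protein. Duplicate rows per assay are averaged as replicates. Tested in ToxCast Phase II for this study; exposure time not stated.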
# 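Also: Co-cultures of keratinocytes, bronchial epithelial and smooth muscle cells, fibroblasts, HUVECs and PBMCs under stimuli like LPS, TNF-α, IFN-γ, IL-1β, TGF-β or EGF, SRB reflecting cytotoxicity.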
target,measurement,setting,value
CASM3C_SAA,BioMAP readout fold decrease,1.48 µM,1.02 ± 0.09
same,BioMAP readout fold decrease,4.44 µM,1.12 ± 0.018
same,BioMAP readout fold decrease,13.3 µM,1.094 ± 0.0048
same,BioMAP readout fold decrease,40 µM,1.72 ± 0.1
LPS_IL8,BioMAP readout fold decrease,1.48 µM,1.07 ± 0.0052
same,BioMAP readout fold decrease,4.44 µM,0.942 ± 0.0096
same,BioMAP readout fold decrease,13.3 µM,0.805 ± 0.015
same,BioMAP readout fold decrease,40 µM,1.02 ± 0.053
CASM3C_Thrombomodulin,BioMAP readout fold decrease,1.48 µM,0.989 ± 0.031
same,BioMAP readout fold decrease,4.44 µM,0.942 ± 0.049
same,BioMAP readout fold decrease,13.3 µM,0.956 ± 0.031
same,BioMAP readout fold decrease,40 µM,1.23 ± 0.078
4H_Pselectin,BioMAP readout fold decrease,1.48 µM,0.965 ± 0.074
same,BioMAP readout fold decrease,4.44 µM,1.09 ± 0.095
same,BioMAP readout fold decrease,13.3 µM,1.56 ± 0.019
same,BioMAP readout fold decrease,40 µM,1.75 ± 0.032
CASM3C_IL6,BioMAP readout fold decrease,1.48 µM,0.923 ± 0.002
same,BioMAP readout fold decrease,4.44 µM,0.9348 ± 0.0071
same,BioMAP readout fold decrease,13.3 µM,0.8611 ± 0.001
same,BioMAP readout fold decrease,40 µM,0.752 ± 0.0092
hDFCGF_MMP1,BioMAP readout fold decrease,1.48 µM,0.956 ± 0.05
same,BioMAP readout fold decrease,4.44 µM,0.93304 ± 0.00091
same,BioMAP readout fold decrease,13.3 µM,0.85 ± 0.0086
same,BioMAP readout fold decrease,40 µM,1.09 ± 0.13
BE3C_IL1a,BioMAP readout fold decrease,1.48 µM,1.06 ± 0.13
same,BioMAP readout fold decrease,4.44 µM,1.13 ± 0.015
same,BioMAP readout fold decrease,13.3 µM,1.19 ± 0.015
same,BioMAP readout fold decrease,40 µM,1.85 ± 0.082
4H_VCAM1,BioMAP readout fold decrease,1.48 µM,0.977 ± 0.017
same,BioMAP readout fold decrease,4.44 µM,0.978 ± 0.044
same,BioMAP readout fold decrease,13.3 µM,1.06 ± 0.018
same,BioMAP readout fold decrease,40 µM,2.2 ± 0.07
hDFCGF_CollagenIII,BioMAP readout fold decrease,1.48 µM,1.123 ± 0.0039
same,BioMAP readout fold decrease,4.44 µM,1.19 ± 0.025
same,BioMAP readout fold decrease,13.3 µM,1.04 ± 0.012
same,BioMAP readout fold decrease,40 µM,1.49 ± 0.13
3C_Thrombomodulin,BioMAP readout fold decrease,1.48 µM,1.06 ± 0.032
same,BioMAP readout fold decrease,4.44 µM,0.9983 ± 0.0097
same,BioMAP readout fold decrease,13.3 µM,0.939 ± 0.01
same,BioMAP readout fold decrease,40 µM,0.984 ± 0.054

# Source: the supplement of paper PMC3616981
